Data published in the supplement of paper PMC13380429.

Tests used:
[1] = test system: Vero E6 infected with SARS-CoV-2; assay: morphology score (similarity to uninfected cells); higher = more like uninfected cells; conditions: 24 h
[2] = test system: Vero E6 infected with SARS-CoV-2; assay: SARS-CoV-2 infection rate relative to infected DMSO; higher = more infection, active = 60 or less; conditions: 24 h

O=c1[nH]c([C@@H]2CCCN2)nc2c1oc1ccc(Cl)cc12 (0.833333 µM)
morphology score [1]: 0.106
SARS-CoV-2 infection rate [2]: 104% (inactive)

COc1cc2c(cc1O)C(CCc1ccc(Cl)cc1)N(C)CC2 (stereo not given) (10 µM)
morphology score [1]: 0.298
SARS-CoV-2 infection rate [2]: 72% (inactive)

C[C@H](CCC(=O)O)[C@H]1CC[C@H]2[C@@H]3[C@@H](O)C[C@@H]4C[C@H](O)CC[C@]4(C)[C@H]3CC[C@]12C [ursodiol] (10 µM)
morphology score [1]: -0.0233
SARS-CoV-2 infection rate [2]: 106% (inactive)

Cn1c(=O)cnn(CCCCN2CCN(c3ncccn3)CC2)c1=O (10 µM)
morphology score [1]: -0.0383
SARS-CoV-2 infection rate [2]: 115% (inactive)

CC1(C)[C@@H](O)CC[C@]2(C)[C@H]3C(=O)C=C4[C@@H]5C[C@@](C)(C(=O)O)CC[C@]5(C)CC[C@@]4(C)[C@]3(C)CC[C@@H]12 [enoxolone] (10 µM)
morphology score [1]: 0.00688
SARS-CoV-2 infection rate [2]: 110% (inactive)

CO/N=C(\C(=O)N[C@@H]1C(=O)N2C(C(=O)OCOC(=O)C(C)(C)C)=C(/C=C\c3scnc3C)CS[C@H]12)c1csc(N)n1 [cefditoren-pivoxil] (10 µM)
morphology score [1]: 0.149
SARS-CoV-2 infection rate [2]: 99.5% (inactive)

O=C(CCCN1CCN(c2ccccn2)CC1)c1ccc(F)cc1 [azaperone] (10 µM)
morphology score [1]: 0.13
SARS-CoV-2 infection rate [2]: 83% (inactive)

CCO[C@@H]1OC(=O)C[C@@H]1NC(=O)[C@@H]1CCCN1C(=O)[C@@H](NC(=O)c1ccc(N)c(Cl)c1)C(C)(C)C (10 µM)
morphology score [1]: 0.0386
SARS-CoV-2 infection rate [2]: 116% (inactive)

Cc1coc2c1C(=O)C(=O)c1c-2ccc2c1CCCC2(C)C [tanshinone-IIA] (10 µM)
morphology score [1]: 0.159
SARS-CoV-2 infection rate [2]: 102% (inactive)

CCCCc1ccc2[nH]c(NC(=O)OC)nc2c1 [parbendazole] (10 µM)
morphology score [1]: -0.112
SARS-CoV-2 infection rate [2]: 111% (inactive)

C#CCC(Cc1cnc2nc(N)nc(N)c2n1)c1ccc(C(=O)N[C@@H](CCC(=O)O)C(=O)O)cc1 (stereo not given in full) [pralatrexate] (10 µM)
morphology score [1]: 0.042
SARS-CoV-2 infection rate [2]: 104% (inactive)

C=CCN1CC[C@]23c4c5ccc(O)c4O[C@H]2[C@@H](OCCOCCOCCOCCOCCOCCOCCOC)CC[C@@]3(O)[C@H]1C5 [naloxegol] (10 µM)
morphology score [1]: 0.25
SARS-CoV-2 infection rate [2]: 92% (inactive)

O=C1NC(=O)c2c1c(-c1ccccc1)cc1[nH]c3ccc(O)cc3c21 (0.833333 µM)
morphology score [1]: 0.685
SARS-CoV-2 infection rate [2]: 93.5% (inactive)

Nc1nc2c(c(N3CCNCC3)n1)CCC1=C2[C@@H]2CCCC[C@@H]2O1 (10 µM)
morphology score [1]: 0.247
SARS-CoV-2 infection rate [2]: 83.5% (inactive)

CCC[C@H](NC(=O)/C(C#N)=C/c1cccc(Br)n1)c1ccccc1 (0.833333 µM)
morphology score [1]: 0.143
SARS-CoV-2 infection rate [2]: 108% (inactive)

Cc1cc(C)cc(C(=O)O[C@H]2C[C@H]3CC[C@@H](C2)N3C)c1 [tropanyl-3,5-dimethylbenzoate] (10 µM)
morphology score [1]: 0.23
SARS-CoV-2 infection rate [2]: 90% (inactive)

Nc1nc2c(ccc3ccccc32)s1 (10 µM)
morphology score [1]: -0.0747
SARS-CoV-2 infection rate [2]: 102% (inactive)

NC(=O)c1cnc2[nH]ccc2c1N[C@@H]1[C@@H]2CC3C[C@H]1C[C@@](O)(C3)C2 (10 µM)
morphology score [1]: 0.174
SARS-CoV-2 infection rate [2]: 106% (inactive)

O=C(O)c1cc(=O)c2c(OCC(O)COc3cccc4oc(C(=O)O)cc(=O)c34)cccc2o1 [cromoglicic-acid] (10 µM)
morphology score [1]: 0.204
SARS-CoV-2 infection rate [2]: 87% (inactive)

O=C1CCC[C@@H]2[C@H]3CCCN4CCC[C@@H](CN12)[C@@H]34 [matrine] (10 µM)
morphology score [1]: 0.0694
SARS-CoV-2 infection rate [2]: 112% (inactive)

O=C(O)c1ccc2[nH]cc(CCCCN3CC=C(c4ccccc4)CC3)c2c1 [carmoxirole] (10 µM)
morphology score [1]: 0.0618
SARS-CoV-2 infection rate [2]: 96.5% (inactive)

Cc1nc(Nc2cnn(C3CCNCC3)c2)nc2c1N(C)C(=O)c1cc3ccccc3cc1N2C (0.833333 µM)
morphology score [1]: 0.143
SARS-CoV-2 infection rate [2]: 104% (inactive)

NC(=O)CN1Cc2ccccc2OC1=O [caroxazone] (10 µM)
morphology score [1]: 0.0974
SARS-CoV-2 infection rate [2]: 100% (inactive)

C[C@@H](CN1CCC(n2c(=O)[nH]c3cc(Cl)ccc32)CC1)NC(=O)c1ccc2ccccc2c1 (10 µM)
morphology score [1]: 0.46
SARS-CoV-2 infection rate [2]: 87% (inactive)

OCc1cccnc1 [nicotinyl-alcohol-tartrate] (10 µM)
morphology score [1]: -0.13
SARS-CoV-2 infection rate [2]: 118% (inactive)

O=C(NC[C@H](O)CN1CCc2ccccc2C1)c1cc(NC2COC2)ncn1 (10 µM)
morphology score [1]: -0.0443
SARS-CoV-2 infection rate [2]: 100% (inactive)

Cc1ccc(NC(=O)c2ccc(CN3CC[C@H](N(C)C)C3)c(C(F)(F)F)c2)cc1Nc1nccc(-c2cncnc2)n1 [bafetinib] (0.833333 µM)
morphology score [1]: 0.358
SARS-CoV-2 infection rate [2]: 104% (inactive)

Cc1cc(C(=O)O)sc1C(N)C(=O)O (stereo not given) (10 µM)
morphology score [1]: -0.0491
SARS-CoV-2 infection rate [2]: 95% (inactive)

COc1ccccc1OCCNCC(O)COc1cccc2[nH]c3ccccc3c12 (stereo not given) [carvedilol] (10 µM)
morphology score [1]: 0.134
SARS-CoV-2 infection rate [2]: 97.5% (inactive)

CC[C@H](C)[C@@H]1NC(=O)[C@H](Cc2ccc(OC)cc2)NC(=O)CCCSC[C@@H](C(=O)N2CCC[C@H]2C(=O)N[C@@H](CC(C)C)C(=O)NCC(N)=O)NC(=O)[C@H](CC(N)=O)NC(=O)[C@H](CCC(N)=O)NC1=O [carbetocin] (10 µM)
morphology score [1]: 0.123
SARS-CoV-2 infection rate [2]: 118% (inactive)
